# Bioassay records as filed in PubChem BioAssay.
# TSHR agonist = activates the human thyroid stimulating hormone receptor; P16473; HEK293-CNG-TSHR cells (CNG channel as cAMP sensor), membrane potential dye, cAMP; Potency, µM (highest dose often 57.1 µM), for the others: at the highest dose activation, hits mostly activators; 0.48% of 73,000 active; AID 926; active = well fitted activation curve with a large enough effect in the main read-out, with a control signal flat, not every such curve was filed as active; inconclusive = small, poorly fitted or top-dose-only effect, or a change in a side signal; inactive = no such curve, though single readings can be large or run the other way; % of control where 0% means no effect;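 also: the control signal comes from parental cells without the receptor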
#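 HEK 293 cells stably expressing TSHR and a cAMP-gated CNG channel; parental CNG-only cells as counterscreen. Cells preloaded 60 min with membrane potential dye plus 100 uM RO 20-1724, then compound 30 min; fluorescence read at 590 nm.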
# 15-hLO inh = inhibitors of human 15-lipoxygenase (ALOX15); AID 887; 1.4% of 74,000 active; Potency, µM (titrated, usually from 57.1 µM), inactives show at the highest dose activity change, negative = inhibition, most hits filed as inhibitors; purified 15hLO-1, xylenol orange hydroperoxide absorbance; P16050; also: % is scaled to controls: 0 for no effect and ±100 for the full control effect; nearly all actives have a fitted effect of over 55% in size
#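 Hydroperoxide formed from arachidonic acid (50 uM) by purified human 15hLO-1 (40 nM) oxidizes ferrous iron, and the ferric-xylenol orange complex is read at 573 versus 405 nm. Compounds were preincubated 15 min; reaction ran 6 min at room temperature.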
# HEK293 cAMP ctrl = parental HEK293 cAMP activation (counter-screen); parental HEK293 CNG cAMP sensor, membrane potential fluorescence; Potency, µM (titrated, usually from 57.1 µM), for inactives: at the top dose activation, hits mostly activators; 2.5% of 73,000 active; AID 938; also: % of control where 0% means no effect; nearly all actives have a fitted effect of over 55% in size
#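 Counterscreen for endogenous-receptor signalling: CNG-channel HEK 293 cells report cAMP rise by membrane depolarization. After 60 min dye equilibration with 100 uM RO 20-1724, compounds incubated 30 min before bottom-read fluorescence at 590 nm.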
# 15-hLO-2 inh = inhibitors of human 15-lipoxygenase 2 (ALOX15B). purified 15hLO-2, xylenol orange hydroperoxide absorbance. Potency, µM (titrated, usually from 57.1 µM), for inactives: at the highest dose activity change, negative = inhibition, actives largely listed as inhibitors. 0.56% of 110,000 active; also: % is scaled to controls: 0 for no effect and ±100 for the full control effect; nearly all actives have a fitted effect of over 60% in size
#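 Purified human 15hLO-2 (50 nM final) preincubated with compounds 15 min at room temperature in 25 mM Hepes pH 7.5, 0.01% Triton X-100, then 45 uM arachidonic acid added for 90 min; hydroperoxide detected via ferrous/xylenol orange, 573/405 nm absorbance ratio.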
# Casp1 inh = allosteric or competitive inhibitors of human caspase-1 | P29466 | Caspase-1 enzyme, Ac-WEHD-AFC fluorogenic rate | Potency, µM (highest dose often 57.5 µM), without a hit: at the highest dose activity change, negative = inhibition, actives largely listed as inhibitors | 0.03% of 75,000 active | AID 900;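 also: plate controls were vehicle for no effect and no substrate for full effect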
# Caspase-7 inhib = blocks human caspase-7 allosterically or competitively; 0.02% of 75,000 active; recombinant caspase-7, Ac-DEVD-AFC fluorescence rate; AID 889; Potency, µM (series often up to 57.5 µM), for the others: top-dose activity change, negative = inhibition, usual class: inhibitors; active = well fitted inhibition curve with a large enough effect in the main read-out, with a control signal flat, not every such curve was filed as active; inconclusive = small, poorly fitted or top-dose-only effect, or a change in a side signal; also: % of control where 0% means no effect
# Target sequence (P55210 24-198 limits assumed): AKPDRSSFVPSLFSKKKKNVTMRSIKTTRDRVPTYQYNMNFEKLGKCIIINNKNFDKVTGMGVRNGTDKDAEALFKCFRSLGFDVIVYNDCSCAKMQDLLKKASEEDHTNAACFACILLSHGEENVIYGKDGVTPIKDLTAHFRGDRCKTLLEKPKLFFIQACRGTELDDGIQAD
# Target sequence (P55210 207-303 limits assumed): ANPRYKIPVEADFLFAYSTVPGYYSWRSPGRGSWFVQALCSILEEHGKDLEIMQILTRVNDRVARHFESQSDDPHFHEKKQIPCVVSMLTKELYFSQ
# Active calls of the source: *; ? = inconclusive; · = no result shown; [ ] = another dose, or the depositor's remark. Most compounds without a hit are left out; they make up all but 3% or so of the library. Unless noted, calls follow the shape of the dose curve; as a rule, active = well fitted curve in the direction sought with a large enough effect; inconclusive = small, poorly fitted or top-dose-only effect, or another doubt; inactive = no such curve, though single readings can be large; an effect the other way counts as inactive or inconclusive. Potency is read from the fitted curve at half-maximal effect.
SMILES,TSHR agonist,15-hLO inh,HEK293 cAMP ctrl,15-hLO-2 inh,Casp1 inh,Caspase-7 inhib
CCOc1ccc(OCCSc2nnnn2-c2ccccc2)cc1,·,·,·,-7.9%,·,·
Cc1nn(-c2ccccn2)c2nc(-c3cccs3)cc(C(=O)N3CCOCC3)c12,3.16µM*,2.8%,15.3%,11.1%,-0.4%,-1.6%
CCOC(=O)c1ccc(Oc2nc(OC)nc(N(C)C)n2)cc1,?,-2.5%,?,·,-0.1%,-0.6%
O=C(CCCc1ccccc1)Nc1cccnc1,·,·,·,2.2%,·,·
CCS(=O)(=O)NCc1ccc2[nH]c3c(c2c1)CCCC3,-7.1%,0.398µM*,2.9%,-6.6%,·,?
OC[C@H](CCc1c[nH]c2ccccc12)c1c[nH]c2ccccc12,-10.7%[11.4 µM],3.16µM*,-11.5%[11.4 µM],7.5%[11.4 µM],0.7%[11.5 µM],1.7%[11.5 µM]
COC(=O)c1nnn(-c2nonc2N)c1CSc1ccccn1,?,?,31.6µM*,-4.5%,-0.4%,-4.6%
CC1CCC2C(=O)N3C(CCC(C)C3c3ccc(-c4ccco4)cc3)C(=O)N2C1c1ccc(-c2ccco2)cc1 (stereo not drawn),-2.5%[11.4 µM],2.51µM*,5.9%[11.4 µM],·,0.2%[11.5 µM],-17.6%[11.5 µM]
CCc1ccc(NS(=O)(=O)c2ccc3[nH]cc(C(=O)NCC4CCCO4)c(=O)c3c2)cc1 (stereo not drawn),·,-16.3%,-3.7%,43.3%,-2.9%,-0.6%
C[C@@H](c1ccccc1)N1C(=O)[C@H]2[C@H]3[C@H](O)[C@H](O)C/C(=N/OCc4ccccc4)[C@H]3CC[C@@H]2C1=O,-12.8%[11.4 µM],4.0%[11.4 µM],2.2%[11.4 µM],·,-3.2%[11.5 µM],-1.0%[11.5 µM]
O=C(Nc1ccc2ncccc2c1)Nc1ccc2ncccc2c1,-2.9%[11.4 µM],1.1%[11.4 µM],-8.3%[11.4 µM],3.8%[11.4 µM],0.3%[11.5 µM],1.9%[11.5 µM]
CC(=O)Oc1ccc2occ(C(=O)c3cccs3)c2c1,?,-2.3%,25.1µM*,4.6%,-1.1%,1.4%
Cc1ccc(/C=C/C2=Cc3c(sc(NC(=O)CSc4n[nH]c(N)n4)c3C#N)C(C)(C)C2)o1,?,12.6µM*,-6.2%,?,?,?
c1ccc(CC2CCN(C(c3cccs3)c3nnnn3C3CCCC3)CC2)cc1 (stereo not drawn),?,-5.9%,?,7.3%,-3.0%,-0.8%
Nc1nc2c(ncn2C2OC(COC(=O)c3ccccc3)C(OC(=O)c3ccccc3)C2OC(=O)c2ccccc2)c(=O)[nH]1 (stereo not drawn),·,-13.4%,·,11.1%,-2.8%,-1.3%
CCCNC(=O)OC[C@@H]1O[C@H](CCO/N=C(\C)CCC(=O)OC[C@@H]2O[C@H](c3ccccc3)C=C[C@@H]2Oc2ccc(OC)cc2)C=C[C@@H]1Oc1ccc(OC)cc1,-0.9%[11.4 µM],-5.8%[11.4 µM],-6.5%[11.4 µM],·,-3.1%[11.5 µM],1.6%[11.5 µM]
N#Cc1c(-c2ccco2)cc(-c2cccnc2)nc1N,2.1%,7.94µM*,-7.4%,?,0.1%,-1.7%
COc1cccc(Cn2c(=O)c(-c3cccs3)nc3cnc(Nc4ccccc4)nc32)c1,?,4.8%,?,2.6%,·,?
Oc1ccccc1-c1cc(-c2ccco2)[nH]n1,·,·,·,-2.3%,·,·
CC(=O)C1=C(C)NC(SCC(=O)c2ccccc2)=C(C#N)C1CC(C)C (stereo not drawn),10µM*,3.98µM*,3.1%,?,-3.8%,-5.4%
CC(C)(N)C(=O)N[C@@H]1C(=O)N2[C@@H]1SC(C)(C)[C@H]2C(=O)O,-5.0%[11.4 µM],3.8%[11.4 µM],0.2%[11.4 µM],-0.7%[11.4 µM],-2.2%[11.5 µM],-0.2%[11.5 µM]
OC[C@@H]1NC[C@@H](O)[C@H]1O,10.7%,9.6%,-7.6%,-6.0%,1.7%,-1.2%
C=CC1=C(C)C2=NC1=CC1=NC(=CC3=NC(=CC4=NC(=C2)C(C)=C4CCC(=O)O)C(CCC(=O)O)=C3C)C(C=C)=C1C.[Zn],?,10µM*,-30.4%,12.6µM*,-11.0%,-11.3%
O=S(=O)(c1ccccc1)N1CCC2(CCCN(Cc3ccccc3)C2)CC1,?,0.7%,15.8µM*,28.9%,-1.7%,-0.1%
Nc1c(S(=O)(=O)c2cc(Cl)ccc2Cl)c2nc3ccccc3nc2n1CCN1CCOCC1,·,·,·,0.1%,·,·
CCN1C(=O)[C@H]2[C@H]3[C@H](O)[C@H](O)C/C(=N/OC[C@@H](O)COCc4ccco4)[C@@H]3CC[C@@H]2C1=O,1.2%[11.4 µM],17.6%[11.4 µM],-1.8%[11.4 µM],·,-1.6%[11.5 µM],0.7%[11.5 µM]
COC(=O)[C@@]1(Cc2ccc(OC)cc2)[C@H]2c3cc(C(=O)N4CCCC4)n(CCc4ccc(OC)c(Br)c4)c3C[C@H]2CN1C(=O)c1ccccc1,?,·,5.01µM*,3.5%,-3.7%,-3.6%
Cc1ccc(O)c(-c2cc(-c3ccccc3C)[nH]n2)c1,0.9%,15.8µM*,5.0%,-12.8%,-4.6%,-11.6%
